# Screens from PubChem BioAssay.
# FUS yeast rescue – suppressors of FUS proteinopathy in yeast; Potency, µM (top dose mostly 76.6 µM), most hits filed as activators; 390,000 compounds, 0.24% hits; S. cerevisiae FUS-expressing, growth rescue, OD600, 24 h;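 also: plate controls were DMSO vehicle for no effect and reference control for full effect; nearly all actives have a fitted effect of over 55% in size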
#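 Cultures pregrown in 2.5% raffinose medium are shifted to minimal medium containing 2% galactose to express toxic FUS. Compounds are tested at several concentrations. After 24hr at 30C, growth is quantified at 600 nm absorbance.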
# Abeta yeast res – A-beta toxicity reversal in yeast. yeast expressing A-beta42, growth rescue, OD600, 48 h; response scale: 0% DMSO, 100% iron-clioquinol control. Potency, µM (doses to about 46.1 µM), usual class: activators. 410,000 compounds, 0.063% hits. AID 1347071; also: nearly all actives have a fitted effect of over 55% in size
#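 Growth rescue measured by 600 nm absorbance after 48 h yeast culture at 30 C with compound. Values normalized between DMSO and an equimolar ferric chloride plus clioquinol control.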
# TDP43 rescue – inhibitors of TDP-43 toxicity in yeast | TDP-43 expressing yeast growth rescue, BacTiter-Glo, 24 h | Potency, µM (doses to about 46.1 µM), without a hit: top-dose growth rescue (activation), usual class: activators | 410,000 compounds, 1.8% hits; also: % of control where 0% means no effect; nearly all actives have a fitted effect of over 50% in size
#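 Yeast expressing TDP-43 (pregrown in raffinose, seeded at OD600=0.02 in galactose medium) exposed to compounds 24 hr at 30 deg C. Growth read by BacTiter-Glo luminescence; rescue of toxicity appears as increased signal.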
# aSyn rescue – inhibitors of alpha-synuclein toxicity in yeast | Yeast expressing alpha-synuclein, growth rescue, BacTiter-Glo, 24 h | Potency, µM (top dose mostly 46.1 µM), for inactives: at the top dose growth rescue (activation), hits mostly activators | 370,000 compounds, 0.14% hits | AID 652106; also: % of control where 0% means no effect; nearly all actives have a fitted effect of over 65% in size
#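 Screening used galactose-induced yeast with toxic alpha-synuclein levels, exposed to compound for 24 hr at 30 deg C. Cell growth, read with BacTiter-Glo luminescence, gave the measured signal.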
# * = called active by the depositor; i = inactive; u = inconclusive; x = no result shown; ! = repeats disagree; [ ] = dose if it differs, or a comment. Sampled rows, rich in hits. Any-hit rate of the full collection: about 2.1%. Calls follow the shape of the dose curve; as a rule, active = well fitted curve in the direction sought with a large enough effect; inconclusive = small, poorly fitted or top-dose-only effect, or another doubt; inactive = no such curve, though single readings can be large; an effect the other way counts as inactive or inconclusive. Potency is read from the fitted curve at half-maximal effect.
SMILES,FUS yeast rescue,Abeta yeast res,TDP43 rescue,aSyn rescue
CC(C)C1C(=O)N(Cc2cn(CCC3OCCO3)nn2)CCS(=O)(=O)N1Cc1ccc(-c2ccc(Cl)cc2)cc1 (stereo not drawn),u,i,35µM*,u
COc1ccc(Cl)cc1NC(=O)CSc1ccc(-c2sc(C)nc2C)nn1,i,i,9%,x
CCc1ccc(NC(=O)CC2C(=O)N(c3ccc(F)cc3)C(=O)N2Cc2ccc(F)cc2)cc1 (stereo not drawn),i,i,4%,x
O=S(=O)(NCCc1csc(-c2ccccc2)n1)c1ccc2c(c1)OCCO2,i,i,20µM*,9%
Cc1cc(SCC(=O)N2CCN(C(=O)c3ccco3)CC2)c(C)cc1Br,i,i,25µM*,-6%[1.84 µM]
CSc1ccc(/C=C/C(=O)OCC(=O)NC2CC2)cc1,i,i,22µM*,8%
COc1ccc(OCc2nn3c(-c4ccco4)nnc3s2)cc1,u,i,u,6%
COc1ccc(CC(=O)Nc2cccc(SC)c2)cc1,x,i,13µM*,0%
COc1ccc(C(=O)OCc2c(-c3cccc(OC)c3)ncc3ccccc23)cc1,i,i,19%,1%
C/C=C/c1cc(OC)c2c(c1)[C@H](C)[C@@H](c1ccc(O)c(OC)c1)O2,i,i,28%,7.9µM*
CC(=O)c1c(C)[nH]c(C(=O)OCc2c(F)cccc2Cl)c1C,i,i,9%[9.22 µM],-1%
CCOc1ccc(C(c2c(O)cc(C)n(CCOC)c2=O)N2CCN(c3ccc(F)cc3)CC2)cc1 (stereo not drawn),i,i,23%,x
O=C(Nc1ccc(Cl)cn1)C1C(c2ccccc2)C1(Cl)Cl (stereo not drawn),i,i,13µM*,-11%
CCOC(=O)c1[nH]c2ccccc2c1NC(=O)c1ccccc1OCC,i,i,u,x
COc1ccccc1Cc1c(-c2ccccc2)nc2ccc(Br)cn12,i,i,35µM*,-1%
CCOc1ccc(NC(=O)CN2CCCN(Cc3cc(C)ccc3C)S2(=O)=O)cc1,i,i,8%,x
O=C(Nc1cccc(F)c1)c1ccc(CSc2ccccc2)o1,i,i,-6%,-11%
COC1CCN(C(=O)c2cc(COc3cc(C)ccc3C)on2)CC1,i,i,0%,1%
Cc1ccc(-c2csc(-c3ccncc3)n2)cc1,i,i,u,9%
COc1cc2cc(C(c3nnnn3C(C)(C)C)N3CCc4ccccc43)c(=O)[nH]c2cc1OC (stereo not drawn),28µM*,i,-22%,10%
CCOC(=O)CC[C@H]1CC[C@]2(CCCN(S(=O)(=O)c3ccccc3)C2)O1,i,x,x,x
Cc1ccc(/C(N)=N/OC(=O)C23CC4CC(CC(C4)C2)C3)cc1,i,i,2µM*,5%
CC(=O)CSc1nc2ccc(Nc3nc(N4CCOCC4)nc(N4CCOCC4)n3)cc2s1,u,i,25%,-1%
CC(=O)Nc1ccc2c(c1)nc(C)n2-c1ccccc1,i,i,-5%,1%
O=C(CSc1ncnc2sccc12)NCc1ccc2c(c1)OCO2,i,i,16µM*,u
SMILES,FUS yeast rescue,Abeta yeast res,TDP43 rescue,aSyn rescue
O=C(COC(=O)c1cc([N+](=O)[O-])ccc1N1CCOCC1)NCc1ccccc1,i,i,-8%,-5%
COc1cccc(-n2c(SCC(=O)Nc3nnc(C)s3)nc3c([nH]c4ccccc43)c2=O)c1,i,i,21%,0%
CCc1ccc(NC(=O)CSc2nccn2-c2ccc(OC)cc2)cc1,u,i,u,x
CSc1nc2sc3c(c2c(=O)n1-c1ccc(C)cc1)CCCC3,i,i,24%,x
O=c1c2ccc([N+](=O)[O-])cc2ncn1CCOc1ccccc1,i,i,23%[9.22 µM],3%
Cc1ccccc1-n1c(-c2csc3ccccc23)n[nH]c1=S,i,i,20µM*,4%
CC(C)Oc1ccc(C(=O)OCC(=O)NC(=O)NC2CCCC2)cc1,i,u,20µM*,17%
O=C(c1cccc(F)c1)N1CCC(c2nc3ccccc3s2)CC1,i,i,13µM*,4%
COc1ccc(C2SCCN2C(=S)Nc2cccc(Cl)c2)cc1 (stereo not drawn),x,i,18µM*,19%
Cc1cccc(Nc2nc(NCc3ccco3)nc(N3CCOCC3)n2)c1,i,i,13µM*,13%
CCOc1ccc(OCCC(=O)OCC(=O)Nc2ccc(N3CCOCC3)cc2)cc1,i,i,0%,5%
CC(C)CC(=O)NC(=S)Nc1ccc(N2CCN(C(=O)c3cccs3)CC2)cc1,i,i,18µM*,-4%
CC(=O)N1c2ccccc2Oc2cc3ccccc3cc21,i,i,13µM*,9%
COc1cccc(N2CCN(C(=O)c3cc4cc(Cl)ccc4[nH]3)CC2)c1,i,i,13µM*,u
Cc1c(CCNC=O)cc(C)c2c3c(oc12)CCCC3,x,i,16µM*,17%
Cc1cccc(CCNC(=O)CCc2c(C)nc3c4c(C)cc(C)nc4nn3c2C)c1,i,i,-15%,x
COc1cccc(-c2cc(C(=O)N3CCN(c4ncccn4)CC3)c3ccccc3n2)c1,x,i,18µM*,4%
Cc1ccc(CNc2nc(C)nc3sc4c(c23)CCC4)cc1,i,i,-6%,0%
O=C(CCSCc1cnn(-c2ccccc2)c1-n1cccc1)NCc1ccc(Cl)cc1,i,u,20µM*,x
Cc1cccc2sc(NC(=O)Cn3cccc3)nc12,i,11µM*,7%,18%
O=C(O)Cc1ccc(NC(=S)Nc2cccc(Cl)c2Cl)cc1,u,i,-9%,12%
CCN(C(=O)c1nn(-c2ccc(C)cc2)c(=O)c2c1c1ccccc1n2C)c1ccc(F)cc1,i,i,0%,x
O=C(c1ccccc1)N(C(=O)c1ccccc1)c1ccccc1,i,i,4.5µM*,-10%
CN(C)CCN(C(=O)c1ccc2c(c1)OCCO2)c1nc2c(Cl)cccc2s1,i,i,-14%,6%
CN1CCN(C(CNC(=O)C(=O)Nc2ccc(Cl)cc2)c2cccnc2)CC1 (stereo not drawn),i,i,13%,x
SMILES,FUS yeast rescue,Abeta yeast res,TDP43 rescue,aSyn rescue
O=C(c1ccccc1F)N1CCN(c2cccc(C(F)(F)F)c2)CC1,i,i,u,6%
CCc1ccc2occ(CC(=O)Nc3ccc(C)c(C)c3)c2c1,i,i,12%,x
O=S1(=O)c2ccc(N3CCC[C@@H]3CO)cc2O[C@@H]2CCN1C2,i,x,x,x
COc1cc2nc(N(C)C)nc(NC3CCN(C)CC3)c2cc1OC,x,x,x,-2%
C#CCOc1c(Cl)cc(/C=C2/C(=O)ON=C2C)cc1OC,i,i,16µM*,-9%
O=C(NCC1CCN(C(=O)c2c(F)c(F)c(F)c(F)c2F)CC1)c1c(F)c(F)c(F)c(F)c1F,x,i,13µM*,13%
C[S+](C)CC(=O)c1ccc2ccccc2c1,x,x,x,1%
O=C(CC1CC2CCC1C2)N1CCN(S(=O)(=O)c2ccccc2C(F)(F)F)CC1 (stereo not drawn),u,i,22µM*,4%[1.84 µM]
CCOC(=O)Nc1cccc(C(=O)O)c1,i,i,-6%,0%
